From PubChem BioAssay AID686978 (National Center for Advancing Translational Sciences (NCATS), 2013)
The campaign covered roughly 420,000 compounds. About 64,000 (15%) were called active. About 27% were inconclusive and are not listed. The call rests on the fitted dose curve; in most records, active means well fitted inhibition curve with a large enough effect; inconclusive means small, poorly fitted or top-dose-only effect; inactive means flat fitted curve, though single readings scatter. Not all results are given here. Where a call stands in place of a potency, no number is given.

Assay: qHTS for Inhibitors of human tyrosyl-DNA phosphodiesterase 1 (TDP1): qHTS in cells in absence of CPT; further: nearly all actives have a fitted effect of over 55% in size
Details: DT40 Tdp1-/- hTDP1 cells, no CPT, ATP luminescence, 48 h; activity change, negative = growth inhibition: at 46.2 µM (top of the series)
Summary of the method: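 Seeded 400 DT40-hTDP1 cells/well (vehicle DMSO, no 20 nM CPT); pinned compounds; ≥48 hr at 37 °C; CellTiter-Glo luminescence as viability measure.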
Potency means the concentration at half of the fitted maximal effect.

SMILES	Potency
COCCn1c(SCC(=O)Nc2nc(C)cs2)nnc1C(C)C	inactive
CCOC(=O)c1cnc(-n2nc(C)cc2C)nc1-n1nc(C)cc1C	inactive
Nc1ccccc1SCc1cc([N+](=O)[O-])cc2c1OCOC2	inactive
COc1ccc(Cl)cc1S(=O)(=O)Nc1cccc(C(=O)O)c1	inactive
CSc1sc(C)cc1C1C(C#N)=C(N)N(c2cccnc2)C2=C1C(=O)CCC2 (stereo not drawn)	11.6 µM (active)
COC(=O)[C@]1(CC(C)C)N[C@H](c2ccc(SC3CCCCC3)cc2)[C@@H]2C(=O)N(C)C(=O)[C@@H]21	23.1 µM (active)
NC(=O)Nc1ccc(C(=O)OCC(=O)NC2CCCc3ccccc32)cc1 (stereo not drawn)	inactive
COc1ccc(CCNC(=O)CCCCn2c(=O)[nH]c3ccccc3c2=O)cc1OC	inactive
COCCCn1c(SCC(=O)Nc2ccccc2)nnc1-c1ccncc1	inactive
COc1ccccc1NS(=O)(=O)N(C)C	inactive
CN1CCN(CCCCOc2cccc3ccccc23)CC1	16.4 µM (active)
COc1ccc(N(CC(=O)Nc2ccc(F)c(F)c2)S(=O)(=O)c2c(C)[nH]c(=O)[nH]c2=O)cc1	inactive
COC(=O)C1(CCSC)NC(c2ccc(OC)cc2OC)C2C(=O)N(c3cccc(C(C)=O)c3)C(=O)C21 (stereo not drawn)	inactive
Cn1c(=O)cc(SCC(=O)N2CCCC2)c2cc(Cl)ccc21	inactive
O=C(CSc1ccc(-c2ccccc2)nn1)NCC1CCCO1 (stereo not drawn)	inactive
COc1ccccc1-c1nc(N2CCN(C)CC2)c2ccccc2n1	inactive
O=C(O[C@@H]1[C@H](Cc2ccccc2)NS(=O)(=O)[C@H]2C[C@@H]3C=C[C@]12O3)c1ccccc1Br	16.4 µM (active)
COC(=O)C(NS(=O)(=O)c1ccc(F)cc1)c1ccccc1 (stereo not drawn)	inactive
CC1(OC(=O)C2CCCC2)C(=O)C=C2C=C(c3ccc(C#N)cc3)OC=C2C1=O (stereo not drawn)	inactive
Cc1cc(OC(C)C(=O)Nc2sc3c(c2C(N)=O)CCCC3)ccc1Cl (stereo not drawn)	inactive
COc1ccccc1OCc1ccc(C(=O)N2CCN(C)CC2)o1	inactive
COc1cccc(-c2cc(NC(C)=O)c3ncc(-c4cccc(C(C)=O)c4)n3c2)c1	23.1 µM (active)
O=C(O)Cc1ccc(-c2ccccc2)cc1	inactive
COc1ccc(S(=O)(=O)N(C)CC(=O)N2CCCC2)cc1Cl	inactive
CN(C)c1nc(NN)nc(Nc2ccc(F)cc2)n1	inactive
O=C(NNS(=O)(=O)c1ccc(Cl)cc1)C1CCN(Cc2ccccc2)CC1	inactive

SMILES	Potency
N#Cc1cccc(NC(=O)CCC2CCCC2)c1	inactive
COc1cccc(-n2c(=O)c3c(C)c(C(=O)N(C)C)sc3n(Cc3cccc(C)c3)c2=O)c1	inactive
Cc1ccc(-c2cc(C(=O)N3CCc4ccccc4C3)no2)cc1	inactive
Cn1cccc1/C=C1\SC(=S)N(NC(=O)c2ccc(Cl)cc2)C1=O	inactive
COc1ccc(-c2cc(C(=O)Nc3sc4c(c3C(N)=O)CCCC4)no2)cc1	inactive
Cn1c(SCC(=O)N2CCCC2)nnc1-c1cccs1	inactive
CC(C)NS(=O)(=O)c1ccc(CCC(=O)N2CCOCC2)cc1	inactive
COc1ccccc1NC(=O)COC(=O)Cc1ccc(S(=O)(=O)N2CCCCC2)s1	inactive
COc1ccc(CNC(=O)c2cc(C(=O)C3CC3)c[nH]2)cc1	inactive
CCC1=[N+]([O-])C(C)(/C(C)=N\O)N(O)C1(C)C (stereo not drawn)	inactive
Cc1ccc(S(=O)(=O)N2CCN(C(=O)COC(=O)c3c(C)cc(C)cc3C)CC2)c(C)c1	10.3 µM (active)
O=C(NC1CC(=O)N(c2ccccc2)C1)c1ccco1 (stereo not drawn)	inactive
N#Cc1ccc(C(=O)Nc2cccc3cccnc23)c(F)c1	inactive
Cc1noc(C)c1C(=O)N(CC(=O)NC1CCCC1)Cc1ccccc1F	inactive
FC(F)(F)c1ccc(-n2cn[nH]c2=S)cc1	inactive
CCN(CC)S(=O)(=O)c1ccc(NC(=O)c2cnc(C)cn2)cc1	inactive
OC(CBr)CN1CCCCC1 (stereo not drawn)	inactive
CCOc1ccc(NS(=O)(=O)c2ccc(N)cc2)nn1	inactive
CN1CCN(C2=NCCO2)CC1	inactive
Cc1cc2oc(=O)cc(CN3CCN(S(=O)(=O)c4cccs4)CC3)c2cc1C(C)C	20.6 µM (active)
CC1CC(=O)N(CC(=O)Nc2cccc(Cl)c2)c2ccccc2S1(=O)=O (stereo not drawn)	inactive
CCc1ccccc1NC(=O)NCCN1CCCCC1	inactive
CSc1ccc(S(=O)(=O)NCc2ccc(Cl)cc2)cc1	inactive
COc1cccc(CNC(=O)CCC2CCCN(C(=O)c3cc(C)[nH]n3)C2)c1 (stereo not drawn)	inactive
O=C(Nc1ccc2c(c1)OCO2)C1CC1(Cl)Cl (stereo not drawn)	inactive
COc1cc(OC)c(C(=O)NC2CC(C)(C)NC(C)(C)C2)cc1OC	inactive

SMILES	Potency
CC(Sc1nnc(COc2ccccc2)n1-c1ccccc1)C(=O)O (stereo not drawn)	inactive
Cc1cccc(OCC(=O)NC2CC(C)(C)NC(C)(C)C2)c1	inactive
CS(=O)(=O)N1CCN(C(=O)c2cc3ccccc3oc2=O)CC1	inactive
CCc1ccnc(NS(=O)(=O)c2ccc3c(c2)OCCO3)c1	inactive
COc1ccc(C)c(Cn2c(-c3nonc3N)nc3ccccc32)c1	2.31 µM (active)
COC(=O)c1ccc(NC(=O)CCc2c(C)nc3c(c(C)nn3-c3ccc(C)cc3)c2C)cc1	6.51 µM (active)
CCOCCCNC(=O)c1cn(CC)c2ccc(S(=O)(=O)N3CCc4ccccc4C3)cc2c1=O	16.4 µM (active)
CCCCCCCCCCCCCCCC(=O)OC/C=C(C)/C=C/C=C(C)/C=C/C1=C(C)CCCC1(C)C	inactive
CC(C)(C)NC(=O)Cn1cnc([N+](=O)[O-])n1	inactive
COc1ccccc1CN1CC(C(=O)NCCc2cn[nH]c2)CCC1=O (stereo not drawn)	inactive
Cc1ncc([N+](=O)[O-])n1CCOC(=O)c1ccc(Br)cc1	inactive
CCOC(=O)c1oc2c(CN3CCN(CCO)CC3)c(O)c(CC)cc2c(=O)c1-c1nc2ccccc2s1	inactive
CC1=CC2=NC(=O)/C(=C/c3coc4ccccc4c3=O)C(=N)N2O1	inactive
CCOC(=O)c1c(C)oc2nc(C)nc(N(CC(C)C)CC(C)C)c12	16.4 µM (active)
Cn1nc([N+](=O)[O-])nc1Sc1ccc(C(C)(C)C)cc1	inactive
Cc1nc(C)c(-c2csc(NCCc3ccccc3)n2)s1	13 µM (active)
COc1ccc(OC)c(NC(=O)CCN2CCC(C)CC2)c1	inactive
O=c1cc(CO)oc(CN2CCC(Cc3ccccc3)CC2)c1O	inactive
O=C(Nc1ccccc1)Oc1cccc2cccnc12	1.03 µM (active)
Cc1ccc(C2NC(=S)NC3=C2N2CCC3CC2)cc1 (stereo not drawn)	inactive
O=[N+]([O-])c1ccc(S(=O)(=O)Nc2cccc(-c3ccc(N4CCCC4)nn3)c2)cc1	inactive
O=C(COC(=O)c1ccccc1F)Nc1cc(S(=O)(=O)N2CCOCC2)ccc1N1CCCC1	inactive
CC(=O)c1cccc(NC(=O)C2CCCN2S(=O)(=O)c2cccc3nsnc23)c1 (stereo not drawn)	inactive
CC(C)(C)OC(=O)NNc1c2ccccc2nc2ccccc12	13 µM (active)
CNC(=O)CN1C(=O)c2ccccc2S1(=O)=O	inactive
N#C[C@]1(S(=O)(=O)c2ccccc2)C[C@@H]2ON=C(c3cccc(Br)c3)[C@@H]2C1	6.51 µM (active)

SMILES	Potency
Cn1c2c(c(=O)n(C)c1=O)C(c1cccc(F)c1)C(C#N)=C(N)O2 (stereo not drawn)	inactive
CCOC(=O)N1CCN(C(=O)c2ccccc2SCC(=O)NCC2CCCCC2)CC1	inactive
COc1cc(C(=O)NCCOC(=O)c2cccc(N(C)C)c2)cc(OC)c1OC	inactive
NNc1nnc(Cc2ccncc2)c2ccccc12	inactive
CN(Cc1ccc(F)cc1)C(=O)CN1C(=O)c2ccccc2S1(=O)=O	inactive
CCc1cccc(NC(=O)CCCN2C(=O)C(c3ccccc3)Oc3cccnc32)c1 (stereo not drawn)	inactive
O=C(CCc1c[nH]c2ccccc12)NCCOc1ccccc1	inactive
Cc1ccc(NC(=O)Cn2cnc3c(OCc4ccccc4)ncnc32)cc1C	inactive
Cc1cccc(C)c1NC(=O)CN1CCN(c2ccc(F)cc2)CC1	20.6 µM (active)
O=C(Nc1ccccc1F)c1ccccc1-c1ccccc1	inactive
COc1ccc(C2c3c(oc4ccccc4c3=O)C(=O)N2Cc2ccc3c(c2)OCO3)cc1 (stereo not drawn)	inactive
CNc1cc(-c2c(OC)cccc2OC)ncn1	inactive
COc1cc(NC(=O)CSC(=S)N2CCCC2)c(OC)cc1Cl	14.6 µM (active)
CCc1ccc(CNC(=O)c2cc3c(=O)n(CC)c4ccccc4c3s2)cc1	29.1 µM (active)
CCC(=O)c1ccc(OCC(O)CN2CCN(c3cccc(C(F)(F)F)c3)CC2)cc1 (stereo not drawn)	25.9 µM (active)
CCc1c(C)c2c(C)[nH]nc2oc1=O	inactive
Cc1ccc2nc(C)cc(N/N=C/c3ccc(F)cc3)c2c1	inactive
COCCn1c(CN2CCC(Cc3ccccc3)CC2)nc2c1c(=O)n(C)c(=O)n2C	7.31 µM (active)
C=CCOC(=O)C1=C[C@@H](c2ccccc2)C[C@@H](OCc2ccc(CO)cc2)O1	inactive
CC1=NN(C(C)C)C(=O)C1	inactive
CCCC(=O)N=c1sc2cccc(F)c2n1C	inactive
Cc1c(C(=O)N2CCCC2)c(S(=O)(=O)NCC(C)c2ccccc2)c(C)n1C (stereo not drawn)	inactive
COc1cccc(CSc2nc3nc(C)cc(C)n3n2)c1	inactive
CCn1c(SCc2cccc(C(=O)O)c2)nnc1-c1ccc(Cl)cc1	inactive
N#C/C(=C\C1=C(N2CCOCC2)C(=C\c2ccccc2)/CC1)C(=O)Nc1ccccc1F	14.6 µM (active)
